From PubChem BioAssay
Hits are enriched below; roughly 19% of the tested compounds scored in any of these assays.
IL-1B inflam inh: inflammasome signaling inhibition, IL-1 beta readout. THP-1 LPS/ATP IL-1B secretion, AlphaLISA, 16 h; hits give low values. 4.7% of 360,000 active. AID 743279. activity change, % at 57.5 µM; in the data active = activity change below about -50%; inconclusive = mostly about -30% to -49%
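Secreted IL-1B measured by AlphaLISA bead assay after 16 h compound exposure of THP-1 cells; compounds (final up to 57.5 uM) added 1 h before LPS (250 ng/mL) and ATP (1.25 mM) stimulation; lower signal means less secretion.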
HT1080-NT tox: kills 2HG-producing HT-1080-NT fibrosarcoma cells; Potency, µM (doses to about 46.1 µM), usual class: cytotoxic; 1.6% of 360,000 active; HT-1080-NT fibrosarcoma viability, CellTiter-Glo ATP luminescence, 48 h;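 note: NT is the 2HG producing partner of a matched IDH1 knockdown line; nearly all actives have a fitted effect of over 55% in size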
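HT-1080-NT; 750 cells/well; 5% FBS RPMI; 48 h compound, 37 degrees C; CellTiter-Glo luminescence; curve fitting and curve-class assignment.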
TDP1 cell noCPT: qHTS for Inhibitors of human tyrosyl-DNA phosphodiesterase 1 (TDP1): qHTS in cells in absence of CPT | DT40 Tdp1-/- hTDP1 cells, no CPT, ATP luminescence, 48 h | Potency, µM (series often up to 46.2 µM), usual class: inhibitors | 15% of 420,000 active | AID 686978, 2013; note: nearly all actives have a fitted effect of over 55% in size
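Growth of hTDP1-complemented DT40 Tdp1-knockout cells is measured by ATP luminescence after at least 48 hr compound exposure at 37 °C, with DMSO substituting for the 20 nM CPT used in the parallel screen.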
HT1080 IDH1KD tx: HT-1080 IDH1 knockdown cell toxicity (counter line); HT-1080 IDH1 knockdown viability, ATP luminescence, 48 h; Potency, µM (highest dose often 46.1 µM), actives largely listed as cytotoxic; 2% of 360,000 active
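Viability of IDH1-knockdown HT-1080 fibrosarcoma cells was assessed by CellTiter-Glo after 48 h at 37 °C with titrated compound; concentration-effect curves were classified by fit quality and response size.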
DT40 TDP1 CPT: DT40-hTDP1 cell growth loss with CPT. chicken DT40 Tdp1-/-;hTDP1 cells + 20 nM CPT, ATP luminescence, 48 h. AID 686979. Potency, µM (doses to about 46.2 µM), usual class: inhibitors. 12% of 420,000 active; note: nearly all actives have a fitted effect of over 55% in size
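Cell growth measured by CellTiter-Glo luminescence after a minimum 48 h, 37 C compound exposure with 20 nM CPT in Tdp1-knockout DT40 cells stably expressing hTDP1, seeded 400/well; qHTS titration format.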
Numbers stand for hits; i = inactive; ? = inconclusive; nt = no result given; [ ] = another dose, or the depositor's remark. Unless noted, calls come from the whole dose curve; as a rule, active = well fitted curve in the direction sought with a large enough effect; inconclusive = small, poorly fitted or top-dose-only effect, or another doubt; inactive = no such curve, though single readings can be large; an effect the other way counts as inactive or inconclusive.

SMILES	IL-1B inflam inh	HT1080-NT tox	TDP1 cell noCPT	HT1080 IDH1KD tx	DT40 TDP1 CPT
Cc1ccc(S(=O)(=O)Oc2cccc(N3C(=O)C4CC=CCC4C3=O)c2)cc1 (configuration not stated)	i	i	?	i	16µM
O=C(Cc1ccccc1)NNC(=O)Cc1ccccc1	i	i	i	i	i
COc1ccccc1-c1c(C)c(C)nc(N)c1C#N	i	i	i	i	i
N#Cc1ccc(-c2cn(-c3ccccc3)c3[n+]2CCCS3)cc1	i	i	i	i	i
C=CCNC(=S)N/N=C/c1cccc([N+](=O)[O-])c1	i	i	?	i	i
COc1cc(C(O)c2nc(-c3cccc(NC(C)=O)c3)cs2)ccc1F (configuration not stated)	i	i	16µM	i	?
Cc1c(C(=O)Nc2ccccn2)sc2nc3n(c(=O)c12)CCC3	i	i	i	i	i
COC(=O)N/N=C(\C)c1ccc(Br)cc1	i	i	i	i[9.24 µM]	i
CCOC(=O)c1c(NC(=O)c2ccc(S(=O)(=O)N(CC(C)C)CC(C)C)cc2)sc2c1CCN(CC)C2	nt	nt	16.4µM	nt	8.2µM
Cc1ccc2cc(C)c(SCC(=O)NCc3ccco3)nc2c1	i	i	?	i	i
O=C(CCn1c(=O)oc2ccccc21)NCCN1CCOCC1	i	i	i	i	i
COc1cc(CN2C[C@@H](CO)O[C@@H](n3cnc4c(NC(C)C)ncnc43)C2)cc(OC)c1OC	i	?	i	i	i
COc1ccccc1-c1csc(C(C)(O)c2cccc(F)c2)n1 (configuration not stated)	i	i	16.4µM	?	13µM
C=CCOc1ccc(CN(C)C(=O)c2ccc(CNS(=O)(=O)c3ccc(C)c(C)c3)cc2)cc1	-55.0	?	20.6µM	?	?
Cc1ccc(C2NC(=O)c3ccccc3N2)c(C)c1 (configuration not stated)	i	7.3µM	2.9µM	18µM	2.1µM
Cc1ccc(-c2nn(CC(=O)NC3CCCC3)c3c2cnc2ccc(F)cc23)cc1C	nt	nt	12µM	nt	?
CCOCCCn1c(C)nc2c(c1=O)c1nc3ccccc3nc1n2-c1ccc(C)cc1	i	i[9.24 µM]	i	i	?
CC(=O)OC1CC2(C)C(CCC2(O)C(C)=O)C2CCC3C(Cl)C(=O)CCC3(C)C12 (configuration not stated)	i	i	i	i	?
O=C(CCC(=O)OCC(=O)c1cccc([N+](=O)[O-])c1)Nc1cccc(Cl)c1Cl	i	i	i	i	i
CC(C)NC(=O)CSc1nc2ccccc2n1CC(=O)N(C(C)C)C(C)C	i	i	i	i	?
CNC(=O)c1ccc(-c2sc3nc(N4CCOCC4)c4c(c3c2N)CC(C)(C)OC4)o1	i	i	18µM	i	21µM
COC(=O)c1cc(OC)c(OC)cc1NC(=O)CCN1C(=O)C2CCCCC2C1=O (configuration not stated)	i	i	i	i	i
CCOC(=O)C1CCN(Cc2cc(=O)oc3cc(C)c(Cl)cc23)CC1	i	i	23µM	i	?
N#C/C(=C\c1ccccc1)C(=O)N(c1ccccn1)C1CCCCC1	-98	?	18µM	?	?
COc1ccc(OC)c(CCNC(=O)c2nc(-c3ccc(Cl)cc3)n3c2CCCCC3)c1	nt	nt	9.2µM	nt	10µM
SMILES	IL-1B inflam inh	HT1080-NT tox	TDP1 cell noCPT	HT1080 IDH1KD tx	DT40 TDP1 CPT
C=CCn1c(O)c(N=O)c2cc(C)ccc21	-52	i	?	i	i
Clc1cccc(N2CCN(Cc3ccc(Br)o3)CC2)c1	i	i	i	i	i
CN(C)c1ccc(NC(=O)CSc2nc(C3CC3)nc3ccccc23)cc1	i	i	18µM	i	?
Cc1cccc(NC(=O)Cn2nnc(-c3nc(-c4ccncc4)no3)c2N)c1	nt	nt	?	nt	i
CC(C)CN1CCN(Cc2ccc3ncccc3c2)CC1CCO (configuration not stated)	i	i	i	i	i
c1ccc(-c2nn3c(-c4ccccc4)nnc3o2)cc1	-51	i	?	i	?
COc1ccc2[nH]c3c(c2c1)CCN1C(=O)C(CC(=O)NCCc2ccccn2)C[C@H](C(=O)N2CCOCC2)[C@@]31CCC1CCCC1 (some centres not stated)	i	i	?	i	?
Cc1ccc(CNC(=O)Cn2cc(S(=O)(=O)Cc3ccccc3Cl)c3ccccc32)cc1	nt	nt	14.6µM	nt	18.4µM
COc1cccc(-c2ccc(NC(=O)C3CCCN(Cc4cnc(N(C)C)s4)C3)cc2)c1 (configuration not stated)	i	i	23.1µM	i	18.4µM
O=C(N/N=C/C(Br)=C\c1ccccc1)c1ccc2nc[nH]c2c1	-90	i	15µM	?	10µM
Fc1ccc(-c2nc3n(n2)Cc2ccccc2-3)cc1	i	26µM	?	15µM	i
COc1ccc([C@H]2CC(=O)C=C(c3cc4ccccc4s3)C2)cc1OC	?	?	?	i	?
COC(=O)c1[nH]c2ccc(Br)cc2c1NC(=O)CN1CCCc2ccccc21	-53	i	18µM	?	21µM
Nc1nc(=O)c2ccccc2s1	i	i	i	i	?
O=C(C[n+]1ccccc1)N1c2ccccc2Sc2ccccc21	i	i	?	i	?
COc1ncnc2c1ncn2CCCN[C@H](C)c1cccc2ccccc12	i	i	i	i	i
Fc1ccc(-c2nnc(NC3=NCCCCC3)o2)cc1	i	?	13µM	?	?
S=C1NCCN1CC1CCN(CCC23CC4CC(CC(C4)C2)C3)CC1	?	i	?	i	?
CCN(CC(=O)Nc1c(F)cccc1F)C(=O)/C=C/c1cn(Cc2ccccc2)nc1-c1cccnc1	i	i	i	i	?
OCl	nt	nt	i	nt	i
COCCNC(=S)N1CCN(c2nc(-c3ccccc3)cs2)CC1	i	?	18µM	i	?
CCOc1cc(/C=N/NC(=O)CNc2ccc(C)cc2)ccc1OC(=O)c1ccccc1	?	i	?	i	29µM
COc1cccc(C2C3=C(CC(C)(C)CC3=O)Nc3cc(OC)c(OC)cc32)c1 (configuration not stated)	i	i	i	i	i
COc1ccc(Oc2ncc3nc(-c4ccccc4)c(=O)n(C4CC4)c3n2)cc1	nt	nt	?	nt	i
CCOC(=O)N1CCN(C(=O)/C=C/c2c(C)nn(-c3ccc(F)cc3)c2Cl)CC1	i	i	13µM	i	?
